Several values for one entry are separate records, joined by “and”; a condition that tells them apart may be missing. Equal values may be shown once. Inconclusive results are not listed. Activity calls are given as the source filed them. Rule for the calls: active = hit-call score of the fitted dose curve at least 0.9, where 1 is the maximum; inconclusive = response in the unintended direction; inactive = score below 0.9.

In PubChem BioAssay (EPA / NIEHS) one finds AC50 and outcome data, which are given here for 20 compounds.

Experiment [1] addresses rat Serotonin, 5-Hydroxytryptamine Receptor (5HT), Non-Selective Binding, Htr1a (gene 24473) (UniProt P19327). Nature of the experiment: NVS_GPCR_r5HT_NonSelective: NovaScreen (NVS) G Protein-Coupled Receptor Assay for rat Serotonin, 5-Hydroxytryptamine Receptor (5HT), Non-Selective Binding (AID 2283295). The method, then:
(§1) NVS_GPCR_r5HT_NonSelective is a biochemical, single-readout assay that uses extracted gene-proteins from Rat cortical membranes in a tissue-based cell-free assay. Measurements were taken 1 hour after chemical dosing in a 48-well plate.NVS_GPCR_r5HT_NonSelective is one of one assay component(s) measured or calculated from the NVS_GPCR_r5HT_NonSelective assay. It is designed to make measurements of radioligand binding, a form of binding reporter, as detected with scintillation counting signals by Filter-based radiodetection technology.Data from the assay component NVS_GPCR_r5HT_NonSelective was analyzed into 1 assay endpoint. This assay endpoint, NVS_GPCR_r5HT_NonSelective, was analyzed in the positive analysis fitting direction relative to DMSO as the negative control and baseline of activity. Using a type of binding reporter, loss-of-signal activity can be used to understand changes in the binding as they relate to the gene Htr1a. Furthermore, this assay endpoint can be referred to as a primary readout, because the performed assay has only produced 1 assay endpoint. To generalize the intended target to other relatable targets, this assay endpoint is annotated to the gpcr intended target family, where the subfamily is rhodopsin-like receptor.
Binding assays used specific radioligands (tritiated, iodinated) with non-radioactive competitive displacement ligands in agonist or antagonist protocols (as indicated) and various reference compounds and inhibitors to titrate specific binding to receptors and transporters. Most enzyme assays (CYPs, kinases, phosphatases, proteases, HDACs) used recombinant protein and specific substrates (fluorescence mostly, some colorimetric and radioactive) and inhibitors, followed by a biochemical separation of substrate and product. All assays for the biochemical HTS were initially run in duplicate at a single concentration (10 uM for CYP450 assays and 25 uM for all others). […] Each assay was run with positive and negative controls, and concurrent controls on every plate. The follow-up (secondary) screen tested active chemical-pairs in concentration series, as well as a few additional assays not tested in the primary screen, some selected negative inactives, and several cases re-run in the concentration series for confirmatory purposes.

The target of experiment [2] is rat Adrenergic Receptor, Alpha 2 (Adra2), Non-selective Binding, Adra2a (gene 25083) (UniProt P22909). The experiment is described as follows: NVS_GPCR_rAdra2_NonSelective: NovaScreen (NVS) G Protein-Coupled Receptor Assay for rat Adrenergic Receptor, Alpha 2 (Adra2), Non-selective Binding (AID 2283299). The gist of the method: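 Rat cortical membranes, radioligand competitive displacement read by filter-based scintillation counting 1.25 hours after dosing. Primary screen in duplicate at 25 uM; actives followed up in concentration series.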

The target of experiment [3] is Adra2b (gene 24174) (UniProt P19328). Nature of the experiment: NVS_GPCR_rmAdra2B: NovaScreen (NVS) G Protein-Coupled Receptor Assay for hybird cells Adrenergic, Alpha 2B Receptor (Adra2B) (AID 2283306). The gist of the method:
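Radioligand filter-binding assay on membrane proteins from neuroglioma/blastoma hybrid cells (rodent), 1 h after dosing; scintillation counting, loss of signal vs DMSO. Primary screen in duplicate at 25 uM, actives then run in concentration series.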

In experiment [4] the target is rat Histamine Receptor (H3), Hrh3 (gene 85268) (UniProt Q9QYN8). Nature of the experiment: NVS_GPCR_rH3: NovaScreen (NVS) G Protein-Coupled Receptor Assay for rat Histamine Receptor (H3) (AID 2283303). The protocol:
as §1, with “NVS_GPCR_rH3” for “NVS_GPCR_r5HT_NonSelective”, “forebrain” for “cortical”, “plate.NVS_GPCR_rH3” for “plate.NVS_GPCR_r5HT_NonSelective”, “NVS_GPCR_rH3,” for “NVS_GPCR_r5HT_NonSelective,”, “Hrh3.” for “Htr1a.”
Binding assays used specific radioligands (tritiated, iodinated) with non-radioactive competitive displacement ligands in agonist or antagonist protocols (as indicated) and various reference compounds and inhibitors to titrate specific binding to receptors and transporters. Most enzyme assays (CYPs, kinases, phosphatases, proteases, HDACs) used recombinant protein and specific substrates (fluorescence mostly, some colorimetric and radioactive) and inhibitors, followed by a biochemical separation of substrate and product. All assays for the biochemical HTS were initially run in duplicate at a single concentration (10 uM for CYP450 assays and 25 uM for all others). Assay-chemical combinations meeting a pre-defined threshold (e.g., 30% inhibition and other criteria defined below) were then run in singleton concentration-response format with maximum concentration of 20 uM for CYPs and 50 uM for all others. Each assay was run with positive and negative controls, and concurrent controls on every plate. The follow-up (secondary) screen tested active chemical-pairs in concentration series, as well as a few additional assays not tested in the primary screen, some selected negative inactives, and several cases re-run in the concentration series for confirmatory purposes.

Experiment [5] concerns the target rat Adrenergic Receptor, Beta (Adrb), Non-selective Binding, Adrb1 (gene 24925) (UniProt P18090). Nature of the experiment: NVS_GPCR_rAdrb_NonSelective: NovaScreen (NVS) G Protein-Coupled Receptor Assay for rat Adrenergic Receptor, Beta (Adrb), Non-selective Binding (AID 2283298). Summed up: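 Non-selective beta-adrenergic radioligand binding in rat cortical membranes, 1 h incubation, filter-based scintillation read-out. Primary screen 25 uM in duplicate; hits retested in concentration-response up to 50 uM, DMSO baseline.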

Experiment [6] concerns the target rat Corticotropin Releasing Factor Receptor (CRF), Crhr1 (gene 58959) (UniProt P35353). The experiment is described as follows: NVS_GPCR_rCRF: NovaScreen (NVS) G Protein-Coupled Receptor Assay for rat Corticotropin Releasing Factor Receptor (CRF) (AID 2283300). The gist of the method:
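Rat cortical membranes used as receptor source in a radioligand competitive displacement binding assay; scintillation read 2 h after dosing. Primary screen run in duplicate at 25 uM; loss of signal versus DMSO baseline indicates binding.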

The target in experiment [7] is rat Gamma-Aminobutyric Acid Type B Receptor (GABBR), Gabbr1 (gene 81657) (UniProt Q9Z0U4). The experiment is described as follows: NVS_GPCR_rGABBR: NovaScreen (NVS) G Protein-Coupled Receptor Assay for rat Gamma-Aminobutyric Acid Type B Receptor (GABBR) (AID 2283301). Summed up: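 Radioligand displacement on rat cortical membranes, 1 h, filter-based scintillation counting. Primary screen at 25 uM in duplicate; compounds passing threshold re-tested in concentration-response up to 50 uM; loss of binding fitted against DMSO.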

In experiment [8] the target is Metabotropic glutamate receptor 1 (Rattus norvegicus) (UniProt P23385). The experiment is described as follows: NVS_GPCR_rmMGluR1: NovaScreen (NVS) G Protein-Coupled Receptor Assay for rat Glutamate Metabotropic Receptor 1 (MGluR1) (AID 2283305). The protocol:
as §1, with “NVS_GPCR_rmMGluR1” for “NVS_GPCR_r5HT_NonSelective”, “cerebellum” for “cortical membranes”, “96-well plate.NVS_GPCR_rmMGluR1” for “48-well plate.NVS_GPCR_r5HT_NonSelective”, “NVS_GPCR_rmMGluR1,” for “NVS_GPCR_r5HT_NonSelective,”, “Grm1.” for “Htr1a.”, “metabotropic glutamate” for “rhodopsin-like”
Binding assays used specific radioligands (tritiated, iodinated) with non-radioactive competitive displacement ligands in agonist or antagonist protocols (as indicated) and various reference compounds and inhibitors to titrate specific binding to receptors and transporters. Most enzyme assays (CYPs, kinases, phosphatases, proteases, HDACs) used recombinant protein and specific substrates (fluorescence mostly, some colorimetric and radioactive) and inhibitors, followed by a biochemical separation of substrate and product. All assays for the biochemical HTS were initially run in duplicate at a single concentration (10 uM for CYP450 assays and 25 uM for all others). […]

Experiment [9] has as its target rat Glutamate Metabotropic Receptor 5 (MGluR5), Grm5 (gene 24418) (UniProt P31424). The experiment is described as follows: NVS_GPCR_rmMGluR5: NovaScreen (NVS) G Protein-Coupled Receptor Assay for rat Glutamate Metabotropic Receptor 5 (MGluR5) (AID 2283307). Summed up: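 Rat whole-brain membrane preparation; filter-based radioligand binding read by scintillation counting, 1.5 h after dosing. Single-point screen at 25 uM in duplicate; hits over threshold (e.g. 30% inhibition) retested in concentration-response up to 50 uM; loss of signal vs DMSO.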

The test system of experiment [10] is rat Adrenergic, Alpha 1B Receptor (Adra1B), gene 24173. The experiment is described as follows: NVS_GPCR_rAdra1B: NovaScreen (NVS) G Protein-Coupled Receptor Assay for rat Adrenergic, Alpha 1B Receptor (Adra1B) (AID 2283297). Summed up:
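Rat liver membranes, radioligand displacement with filter-based scintillation detection, 1 h incubation. Primary screen in duplicate at 25 uM; actives retested in concentration series; activity relative to DMSO.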

Sequence of Adra2b (gene 24174) (P19328 whole entry, looked up): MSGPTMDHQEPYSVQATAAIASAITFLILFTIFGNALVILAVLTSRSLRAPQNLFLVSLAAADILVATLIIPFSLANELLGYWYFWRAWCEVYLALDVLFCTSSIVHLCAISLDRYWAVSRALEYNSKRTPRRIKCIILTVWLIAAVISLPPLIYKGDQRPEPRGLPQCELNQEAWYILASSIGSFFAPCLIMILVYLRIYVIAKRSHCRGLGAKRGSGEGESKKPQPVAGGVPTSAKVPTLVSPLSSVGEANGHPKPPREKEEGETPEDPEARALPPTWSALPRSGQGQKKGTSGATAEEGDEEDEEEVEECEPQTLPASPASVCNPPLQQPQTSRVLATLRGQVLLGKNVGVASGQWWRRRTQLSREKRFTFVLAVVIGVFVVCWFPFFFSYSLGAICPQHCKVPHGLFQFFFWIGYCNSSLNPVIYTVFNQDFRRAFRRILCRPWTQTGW
Sequence of rat Serotonin, 5-Hydroxytryptamine Receptor (5HT), Non-Selective Binding, Htr1a (gene 24473) (P19327 whole entry, looked up): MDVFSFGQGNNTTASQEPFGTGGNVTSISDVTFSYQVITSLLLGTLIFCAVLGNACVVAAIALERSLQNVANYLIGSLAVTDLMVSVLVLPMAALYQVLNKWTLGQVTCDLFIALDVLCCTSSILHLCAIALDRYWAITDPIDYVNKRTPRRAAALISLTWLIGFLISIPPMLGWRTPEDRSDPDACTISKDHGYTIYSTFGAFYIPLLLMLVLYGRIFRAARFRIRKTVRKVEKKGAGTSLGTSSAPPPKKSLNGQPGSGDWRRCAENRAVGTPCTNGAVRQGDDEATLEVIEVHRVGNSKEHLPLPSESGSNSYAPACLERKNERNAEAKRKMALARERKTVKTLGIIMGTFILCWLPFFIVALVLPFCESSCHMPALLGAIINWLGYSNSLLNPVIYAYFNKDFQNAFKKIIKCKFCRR
Sequence of rat Corticotropin Releasing Factor Receptor (CRF), Crhr1 (gene 58959) (P35353 whole entry, looked up): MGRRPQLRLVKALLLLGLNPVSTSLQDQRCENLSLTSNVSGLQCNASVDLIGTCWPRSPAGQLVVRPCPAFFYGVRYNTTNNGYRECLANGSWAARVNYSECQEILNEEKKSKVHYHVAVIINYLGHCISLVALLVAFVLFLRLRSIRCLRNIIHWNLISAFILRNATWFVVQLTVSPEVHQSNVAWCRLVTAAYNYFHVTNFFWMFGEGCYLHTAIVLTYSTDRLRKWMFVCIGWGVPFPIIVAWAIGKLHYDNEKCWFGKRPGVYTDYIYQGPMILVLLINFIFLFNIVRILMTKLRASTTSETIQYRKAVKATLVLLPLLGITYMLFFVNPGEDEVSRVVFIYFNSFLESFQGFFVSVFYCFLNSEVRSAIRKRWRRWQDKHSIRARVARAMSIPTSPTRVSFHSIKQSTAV
Sequence of rat Histamine Receptor (H3), Hrh3 (gene 85268) (Q9QYN8 whole entry, looked up): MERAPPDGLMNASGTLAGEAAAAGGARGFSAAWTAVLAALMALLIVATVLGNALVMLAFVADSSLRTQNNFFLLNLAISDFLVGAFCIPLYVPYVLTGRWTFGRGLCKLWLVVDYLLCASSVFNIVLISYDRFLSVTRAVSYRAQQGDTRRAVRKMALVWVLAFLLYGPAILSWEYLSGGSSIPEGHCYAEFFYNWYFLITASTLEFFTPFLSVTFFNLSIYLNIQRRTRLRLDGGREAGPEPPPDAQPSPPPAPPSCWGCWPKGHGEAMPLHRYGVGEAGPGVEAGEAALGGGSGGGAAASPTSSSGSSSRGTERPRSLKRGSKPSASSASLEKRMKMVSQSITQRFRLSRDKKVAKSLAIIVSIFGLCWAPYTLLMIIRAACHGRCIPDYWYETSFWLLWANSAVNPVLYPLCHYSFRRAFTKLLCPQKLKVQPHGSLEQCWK
Sequence of Metabotropic glutamate receptor 1 (Rattus norvegicus) (P23385 whole entry, looked up): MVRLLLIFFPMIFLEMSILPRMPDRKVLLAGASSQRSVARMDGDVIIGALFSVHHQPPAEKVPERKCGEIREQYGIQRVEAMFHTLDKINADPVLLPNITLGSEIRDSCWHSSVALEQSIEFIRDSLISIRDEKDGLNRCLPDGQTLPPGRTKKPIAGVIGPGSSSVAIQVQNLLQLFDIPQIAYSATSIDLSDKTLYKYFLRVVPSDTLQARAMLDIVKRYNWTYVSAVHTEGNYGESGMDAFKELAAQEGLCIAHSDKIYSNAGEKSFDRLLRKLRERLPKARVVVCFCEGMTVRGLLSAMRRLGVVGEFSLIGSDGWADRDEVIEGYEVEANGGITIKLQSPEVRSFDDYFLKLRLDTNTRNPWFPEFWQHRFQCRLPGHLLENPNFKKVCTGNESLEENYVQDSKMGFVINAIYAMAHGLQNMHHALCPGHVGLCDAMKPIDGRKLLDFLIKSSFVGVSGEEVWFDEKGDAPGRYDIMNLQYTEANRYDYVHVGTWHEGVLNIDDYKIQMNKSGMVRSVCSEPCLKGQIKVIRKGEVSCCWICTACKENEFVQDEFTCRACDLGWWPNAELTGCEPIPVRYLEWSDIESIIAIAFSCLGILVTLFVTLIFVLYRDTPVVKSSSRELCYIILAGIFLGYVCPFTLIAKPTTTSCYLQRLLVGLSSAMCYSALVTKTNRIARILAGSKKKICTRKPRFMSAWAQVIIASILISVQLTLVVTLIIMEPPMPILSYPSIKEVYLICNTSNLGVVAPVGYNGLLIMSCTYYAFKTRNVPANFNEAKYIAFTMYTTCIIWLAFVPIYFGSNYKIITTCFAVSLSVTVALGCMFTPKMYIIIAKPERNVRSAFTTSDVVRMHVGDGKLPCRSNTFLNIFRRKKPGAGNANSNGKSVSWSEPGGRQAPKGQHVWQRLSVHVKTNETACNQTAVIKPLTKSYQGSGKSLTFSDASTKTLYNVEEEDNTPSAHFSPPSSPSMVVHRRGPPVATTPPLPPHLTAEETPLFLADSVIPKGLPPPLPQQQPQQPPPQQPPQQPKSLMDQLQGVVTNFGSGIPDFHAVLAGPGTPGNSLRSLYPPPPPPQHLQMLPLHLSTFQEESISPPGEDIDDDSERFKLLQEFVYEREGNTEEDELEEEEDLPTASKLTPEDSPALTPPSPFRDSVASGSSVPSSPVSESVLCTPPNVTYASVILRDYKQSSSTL
Sequence of rat Adrenergic Receptor, Alpha 2 (Adra2), Non-selective Binding, Adra2a (gene 25083) (P22909 whole entry, looked up): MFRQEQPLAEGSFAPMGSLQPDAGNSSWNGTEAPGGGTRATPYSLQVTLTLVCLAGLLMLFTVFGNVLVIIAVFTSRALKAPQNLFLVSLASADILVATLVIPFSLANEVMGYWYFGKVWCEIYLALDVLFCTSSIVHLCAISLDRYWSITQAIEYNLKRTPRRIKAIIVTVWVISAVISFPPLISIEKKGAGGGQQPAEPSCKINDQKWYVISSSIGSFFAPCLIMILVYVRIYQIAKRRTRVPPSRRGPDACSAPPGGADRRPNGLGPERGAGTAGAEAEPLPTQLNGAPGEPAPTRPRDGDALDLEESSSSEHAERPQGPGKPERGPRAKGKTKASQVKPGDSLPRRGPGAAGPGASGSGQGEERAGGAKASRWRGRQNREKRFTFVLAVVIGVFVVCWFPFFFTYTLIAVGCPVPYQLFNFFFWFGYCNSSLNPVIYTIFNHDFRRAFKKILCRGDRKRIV
Sequence of rat Adrenergic Receptor, Beta (Adrb), Non-selective Binding, Adrb1 (gene 24925) (P18090 whole entry, looked up): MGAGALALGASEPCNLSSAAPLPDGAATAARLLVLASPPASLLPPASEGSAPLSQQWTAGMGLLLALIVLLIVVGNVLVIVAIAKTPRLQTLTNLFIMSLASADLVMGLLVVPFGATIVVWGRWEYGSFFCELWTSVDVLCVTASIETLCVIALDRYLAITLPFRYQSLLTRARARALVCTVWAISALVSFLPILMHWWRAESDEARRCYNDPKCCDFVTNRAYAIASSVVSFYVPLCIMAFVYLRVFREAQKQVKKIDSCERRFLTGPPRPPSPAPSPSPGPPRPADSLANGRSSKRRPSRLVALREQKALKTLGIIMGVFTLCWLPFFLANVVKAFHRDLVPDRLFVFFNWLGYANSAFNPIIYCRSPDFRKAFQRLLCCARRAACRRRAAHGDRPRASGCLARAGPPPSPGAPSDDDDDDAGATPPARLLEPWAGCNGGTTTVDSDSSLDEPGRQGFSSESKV
Sequence of rat Gamma-Aminobutyric Acid Type B Receptor (GABBR), Gabbr1 (gene 81657) (Q9Z0U4 whole entry, looked up): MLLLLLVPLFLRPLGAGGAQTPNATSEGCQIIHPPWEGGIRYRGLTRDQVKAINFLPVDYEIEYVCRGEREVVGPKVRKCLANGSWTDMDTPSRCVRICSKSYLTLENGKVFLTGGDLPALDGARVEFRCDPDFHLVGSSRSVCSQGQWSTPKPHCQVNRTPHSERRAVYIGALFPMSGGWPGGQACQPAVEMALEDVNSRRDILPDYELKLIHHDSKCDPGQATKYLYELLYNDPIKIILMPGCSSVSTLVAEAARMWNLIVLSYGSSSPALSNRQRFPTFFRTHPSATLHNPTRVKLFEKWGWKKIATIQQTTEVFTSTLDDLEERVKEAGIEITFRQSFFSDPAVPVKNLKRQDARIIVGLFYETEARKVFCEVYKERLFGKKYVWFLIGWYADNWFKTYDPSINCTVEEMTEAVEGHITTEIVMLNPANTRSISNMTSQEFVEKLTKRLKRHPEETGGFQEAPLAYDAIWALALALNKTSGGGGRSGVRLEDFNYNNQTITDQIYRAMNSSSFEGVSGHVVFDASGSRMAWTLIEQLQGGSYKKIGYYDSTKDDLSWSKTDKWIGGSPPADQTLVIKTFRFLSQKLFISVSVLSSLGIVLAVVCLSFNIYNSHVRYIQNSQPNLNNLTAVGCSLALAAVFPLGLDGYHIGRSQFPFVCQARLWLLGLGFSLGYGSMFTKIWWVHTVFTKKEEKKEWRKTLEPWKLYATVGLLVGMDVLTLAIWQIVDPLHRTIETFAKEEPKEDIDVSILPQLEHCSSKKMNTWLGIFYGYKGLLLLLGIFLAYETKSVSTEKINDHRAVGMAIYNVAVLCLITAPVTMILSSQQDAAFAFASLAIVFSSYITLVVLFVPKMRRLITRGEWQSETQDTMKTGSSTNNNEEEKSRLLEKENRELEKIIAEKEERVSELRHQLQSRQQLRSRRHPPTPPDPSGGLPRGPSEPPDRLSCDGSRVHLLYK

In the case of `O=C(Nc1ccccc1)Nc1ccnc(Cl)c1`, the AC50 in [1] is 17 µM (active); in experiment [2], 9.64 µM (active); in experiment [3], 8.91 µM (active).

For the compound `Cc1ccc(-c2c(Cl)nc(C#N)n2S(=O)(=O)N(C)C)cc1`, the AC50 in [4] is 5.9 µM (active); in experiment [3], 4.08 µM (active).

On to `COc1nc(NC(C)C)nc(NC(C)C)n1`, for which, in experiment [1], the call was inactive.

For `CCNc1nc(Cl)nc(NCC)n1`, in experiment [5], the outcome was inactive.

Take `CNC(=S)S`: the result in [6] was inactive.

For `CON(C)C(=O)Nc1ccc(Cl)c(Cl)c1`, the outcome in experiment [5] was inactive.

As for `COc1nc(C)nc(NC(=O)NS(=O)(=O)c2ccccc2Cl)n1`, in [7], the compound was called inactive.

As for `CCON=C(CC)C1=C(O)CC(c2c(C)cc(C)cc2C)CC1=O` (stereo unspecified), the AC50 in [3] is 2.7 µM (active).

In the case of `COc1cnc(OC)n2nc(NS(=O)(=O)c3c(OCC(F)F)cccc3C(F)(F)F)nc12`, the compound was classed as inactive in experiment [8].

Turning to `CCNc1nc(Cl)nc(NC(C)C)n1`, the outcome in [6] was inactive.

On to `CS/C(C)=N/OC(=O)N(C)SN(C)C(=O)O/N=C(\C)SC`, for which, in [1], the compound was classed as inactive. Also, the concentration at half-maximal activity (AC50) in [4] was 2 µM (active).

On to `CCCCOC(=O)c1ccccc1C(=O)OCCCC`, for which, in experiment [9], the result was inactive.

Consider `Cc1c(F)c(F)c(COC(=O)C2C(/C=C(\Cl)C(F)(F)F)C2(C)C)c(F)c1F` (stereo unspecified), for which, in experiment [8], the result was inactive.

For `N#Cc1nn(-c2c(Cl)cc(C(F)(F)F)cc2Cl)c(N)c1S(=O)C(F)(F)F` (stereo unspecified), the compound was classed as inactive in [6].

Consider `CC1COC(Cn2cncn2)(c2ccc(Oc3ccc(Cl)cc3)cc2Cl)O1` (stereo unspecified), for which the AC50 in experiment [2] is 2.28 µM (active); in experiment [3], 4.59 µM (active).

Take `CCOP(=S)(OCC)SCn1c(=O)oc2cc(Cl)ccc21`: the call in [10] was inactive.

`Fc1ccc(Oc2ccnc3cc(Cl)cc(Cl)c23)cc1`: in experiment [10], the call was inactive.

On to `N#CC(CCc1ccc(Cl)cc1)(Cn1cncn1)c1ccccc1` (stereo unspecified), for which the result in experiment [4] was inactive.

Take `CCCCNC(=O)OCC#CI`: the concentration at half-maximal activity (AC50) in experiment [4] was 4.99 µM (active) and 6.92 µM (active); in [8], 19.2 µM (active) and 1.24 µM (active).

For the compound `C=CCC1=C(C)[C@@H](OC(=O)[C@@H]2[C@@H](C=C(C)C)C2(C)C)CC1=O`, in experiment [1], the compound was called inactive.

The AC50 is the midpoint of the concentration-response curve, whichever way the signal moves.
